Data on 39 molecules can be found in PubChem BioAssay (NCI).

About 83,000 compounds went through this panel and 20% of them were active in at least one assay; those are over-represented in the sample as a whole.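 Each cell line was grown in a 96-well plate and treated with one concentration of compound for 48 hours. Values below 10 were considered active.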 Values without a mark were called inactive. Activity calls are given as the source filed them.

This test deals with HL-60(TB) leukemia. The test can be described thus: NCI-60 one-dose screen, 48 h (100 = growth as untreated, 0 = no growth, -100 = all killed). To be noted: 10 µM unless noted.
`CCCn1nc(C(=O)N2CCCCC2)c2c1CCC(N1CCC(c3ccncc3)CC1)C2` (centres undefined): the growth was 96.6%.

Regarding `Cc1nc(Nc2ccc(F)c(Cl)c2)sc1C(=O)O`, the growth is 11.6%.

In the case of `Cc1cc(Nc2nc(N3CCN(C)CC3)nc3ccccc23)n[nH]1`, the growth is 96.6%.

Take `Cc1nnc2c(Cc3ccccc3)nc3ccccc3n12`: the growth was 95.7%.

Consider `O=C(Nc1cc(=O)[nH]c(=O)[nH]1)C(Cl)Cl`, for which the growth is 99.4%.

`O=C(c1cccc(Br)c1)N1CCN(c2ccnc3cc(Cl)ccc23)CC1`: the growth is 92.6%.

Take `Cc1cccc(Cl)c1NC(=O)c1ccc2nc(NC(=O)NC3CCN(C)CC3)sc2c1`: the growth is 123%.

With `O=C(Nc1ccc(N2CCNCC2)cc1)c1[nH]ncc1Nc1cc(Oc2ccccc2)ncn1`, the growth is -49.6% (active).

Turning to `COc1ccc(Cn2cc(C(=O)Nc3cccnc3Nc3ccccc3)nn2)cc1`, the growth was 104%.

Consider `C=CCn1c(SCC(=O)Nc2ccc(C(=O)/C=C/c3ccc(OC)cc3)cc2)nnc1-c1ccccc1`, for which the growth was 88.5%.

In the case of `COc1ccc(/C(=N\N)C(=O)c2ccccc2)cc1` (tested in a mixture with another compound), the growth is 77.8%.

In the case of `C=C1C(=O)O[C@H]2[C@H]1CC/C(CNC(=O)/C=C/c1ccccc1F)=C\CC[C@@]1(C)O[C@@H]21`, the growth is -31.9% (active).

For the molecule `COc1cc2nc3cc([N+](=O)[O-])ccc3c(NCCCNCCO)c2cc1OC`, the growth is -25.3% (active).

Consider `Nc1nc(NC2CC2)cc(-c2cccc(Cl)c2Cl)n1`, for which the growth was 32.6%.

As for `CC(C)(C)c1cc(C(=O)N2CCC(C(=O)NCCN)CC2)cc(C(C)(C)C)c1`, the growth is 90.5%.

On to `Nc1c(C(=O)Nc2ccccc2Cl)sc2nc3c(cc12)C(=O)CCC3`, for which the growth is 67.1%.

For the molecule `O=c1c2cc(F)ccc2sc2c(N3CCNCC3)nc3ccc(F)cc3c12`, the growth was 3.71% (active).

Take `CN1CCN(Cc2ccc(NC(=O)c3cncc(C#Cc4cnc(N)c5cccnc45)c3)cc2C(F)(F)F)CC1`: the growth is -13.9% (active).

On to `Cc1ccc(Nc2nc(N)nc(CSCC(=O)NN)n2)cc1`, for which the growth is 20.5%.

With `Nc1n[nH]c2cccc(C#Cc3cccc(C(=O)Nc4ccc(CN5CCOCC5)c(C(F)(F)F)c4)c3)c12`, the growth was 7.67% (active).

Take `CO/N=C(/C(=O)NC1C(=O)N2C(C(=O)O)=C(COC(N)=O)CSC12)c1ccco1` (centres undefined): the growth is 109%.

Turning to `Cc1cn(C(C=O)OC(C=O)CO)c(=O)[nH]c1=O` (centres undefined), the growth is 103%.

Turning to `COc1cc2c(c(OC)c1OC)CCC(c1cccc(C(=O)Nc3ccc([N+](=O)[O-])cc3)c1)O2` (centres undefined), the growth was 38.8%.

With `CCN1CCN(CC(=O)Nc2nc3ccc(NCc4ccc(F)cc4)cc3s2)CC1`, the growth was 96.4%.

For `COc1cc2cc(c1Cl)N(C)C(=O)C[C@H](OC(=O)[C@H](C)N(C)C(=O)CCS)C[C@]1(C)O[C@H]1[C@H](C)[C@@H]1C[C@@](O)(NC(=O)O1)[C@H](OC)/C=C/C=C(\C)C2`, the growth was -28% (active).

Take `CC(=O)Cc1nsc(NC(=O)c2cc(-c3cc(Cl)ccc3Cl)oc2C)n1`: the growth is 94.3%.

For the molecule `Oc1ccc(/C=C/c2ccccc2)cc1`, the growth was 34.1%.

For the molecule `CC(C)(C)c1cc(C=Nc2cccc(C(F)(F)F)c2)c(O)c(C(C)(C)C)c1`, the growth is 90.1%.

As to `COc1ccc(C)c2sc(N(Cc3cccnc3)C(=O)c3ccc(C#N)cc3)nc12`, the growth was -6.46% (active).

Take `CN(CSc1ccc(Cl)cc1)c1ccc(CSc2ccc(Cl)cc2)cc1`: the growth was -16.2% (active).

For the molecule `CC(C)COC(=O)NC(C)(C)C`, the growth is 85.2%.

In the case of `COc1cc(/C=C/C(=O)c2ccc(Nc3nc(NCCO)nc(N4CCOCC4)n3)cc2)cc(OC)c1OC`, the growth is -28.6% (active).

For the molecule `O=C(/C=C/C12c3ccccc3C(c3ccccc31)C1C(=O)NC(=O)C12)c1ccc(Cl)cc1` (centres undefined), the growth was -6.98% (active).

Turning to `COc1cc2oc(-c3cccc(NC(=O)Nc4ccc5c(c4)OCO5)c3)cc(=O)c2c(OC)c1OC`, the growth is 56.8%.

As to `[2H]C([2H])([2H])Oc1cc(F)ccc1/C=C/C(=O)/C=C(/C=C/c1ccc(F)cc1OC([2H])([2H])[2H])OB(F)F`, the growth is 11.6%.

For the molecule `Cc1cc(C#Cc2ccc(C(C)(C)C)cc2)ccc1-n1c(/C=C/c2c(Cl)cccc2Cl)nc2ccccc2c1=O`, the growth is 99.6%.

In the case of `O=c1c2c(=NCCCN3CCCC3)cc3c(=O)n(CCCN4CCCC4)c(=O)c4c(NCCCN5CCCC5)cc(c(O)n1CCCN1CCCC1)c2c4-3`, the growth is 29.9%.

As to `CCCCC1COc2cccc3c2N1C=C/C3=C\C(=O)n1ccc2ccccc21` (centres undefined), the growth was 58%.

For `COc1cc(C2CC(c3ccc(Cl)cc3)=NN2C=O)ccc1Oc1ccnc2cc(Cl)ccc12` (centres undefined), the growth was 85.9%.
